{"source": "the supplement of paper PMC8047044", "data": [{"system": "Neuro-2a", "assay": "neurite formation score, plate-normalized to DMSO control mean 5.04 (score (0-8 scale)); higher = more or longer neurites", "conditions": "0.1 µM", "description": "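Neuro-2a mouse neuroblastoma cells in PLL-coated 96-well plates were pre-treated for 1 h in DMEM(+) with each kinase inhibitor at 0.1 µM, then switched to serum-free DMEM(-) with inhibitor to induce neurite outgrowth and fixed about 2-3 h later. Three blinded observers scored neurite formation from 0 (no neurites) to 8 (long neurites on almost all cells).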", "values": [{"smiles": "O=c1c(-c2ccc(O)cc2)coc2cc(O)cc(O)c12", "note": "[Genistein]", "neurite formation score": 3.38}, {"smiles": "CCCCCCCCc1ccc(CCC(N)(CO)CO)cc1", "note": "[Fingolimod (FTY720)]", "neurite formation score": 4.25}, {"smiles": "CN(C)C/C=C/C(=O)Nc1cc2c(Nc3ccc(F)c(Cl)c3)ncnc2cc1O[C@H]1CCOC1", "note": "[Afatinib dimaleate]", "neurite formation score": 4.38}, {"smiles": "CN(C)CCCn1cc(C2=C(c3c[nH]c4ccccc34)C(=O)NC2=O)c2ccccc21", "neurite formation score": 5.54}]}]}
